± gives the standard deviation of the averaged measurements.
Tested on: FaDu
Experiment: mitochondrial oxygen consumption rate normalised to cell number, Z score vs plate DMSO wells; higher = higher oxygen consumption (negative = OCR reduction)
Settings: treatment time 24 h, assay medium: 5 mM glucose, 5 mM pyruvate, 4 mM glutamine
Method: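 Secondary screen: FaDu cells were incubated 24 h with the top 130 primary hits at 0.08, 0.4, 2 or 10 uM. Mitochondrial-specific OCR (basal minus antimycin A) was measured on a Seahorse XF96 in medium with 5 mM glucose, 5 mM pyruvate and 4 mM glutamine and normalised to Hoechst cell number. OCR score = (OCR - mean of plate DMSO wells) / SD of plate DMSO wells. Three repeats.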
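Further: compound exposure in DMEM (4 mM L-glutamine, 5 mM glucose), antimycin A injected at 2 µM after the basal reading and its residual OCR subtracted from basal.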

Compound	mitochondrial oxygen consumption rate normalised (0.08 µM)	mitochondrial oxygen consumption rate normalised (0.4 µM)	mitochondrial oxygen consumption rate normalised (2 µM)	mitochondrial oxygen consumption rate normalised (10 µM)
CCN(CC)CCCC(C)Nc1ccnc2cc(Cl)ccc12 (stereo not given)	0.223 ± 1.1	1.56 ± 0.35	-0.792 ± 0.8	0.482 ± 1.1
O=C(O[C@H]1CN2CCC1CC2)N1CCc2ccccc2[C@@H]1c1ccccc1	1.08 ± 2.1	0.729 ± 0.44	0.566 ± 1.2	-0.974 ± 1.9
CN(C)CCCN1c2ccccc2CCc2ccccc21	-0.638 ± 1.5	-0.388 ± 0.95	-0.981 ± 1.9	-0.576 ± 1.4
CC(C)(C)CC(C)(C)c1ccc(OCCOCC[N+](C)(C)Cc2ccccc2)cc1	-0.0571 ± 1.2	0.0149 ± 0.7	-6.66 ± 0.41	-13 ± 0.41
C=CC1=C(C)c2cc3[nH]c(cc4nc(cc5[nH]c(cc1n2)c(C)c5CCC(=O)O)C(CCC(=O)O)=C4C)c(C)c3C=C	0.0776 ± 2.3	1.29 ± 2	0.447 ± 0.95	-1.43 ± 1.3
CCCCC(CC)CN1CN(CC(CC)CCCC)CC(C)(N)C1 (stereo not given)	1.53 ± 1.5	0.568 ± 0.56	0.773 ± 1.7	-5.24 ± 1.7
O=C1C(O)=C([C@H]2CC[C@H](c3ccc(Cl)cc3)CC2)C(=O)c2ccccc21	-0.607 ± 2.4	1.63 ± 1.6	-0.111 ± 2.5	-3.55 ± 2.2
CCc1c2c(nc3ccc(OC(=O)N4CCC(N5CCCCC5)CC4)cc13)-c1cc3c(c(=O)n1C2)COC(=O)[C@]3(O)CC	0.871 ± 0.77	1.67 ± 1.4	1.27 ± 0.31	-4.72 ± 1
Nc1nc2[nH]cnc2c(=S)[nH]1	-1.04 ± 1.9	-0.865 ± 0.14	-5.57 ± 0.33	-5.01 ± 1.4
CO[C@@]12[C@H](COC(N)=O)C3=C(C(=O)C(C)=C(N)C3=O)N1C[C@@H]1N[C@@H]12	-0.603 ± 0.39	1.96 ± 0.85	-1.73 ± 1.2	-3.99 ± 1.3

Source: the supplement of paper PMC4962491
